Source: PubChem BioAssay
Abeta yeast res: qHTS for compounds that reverse cellular toxicity of Amyloid beta (A-beta) peptide in yeast: Primary Screen. yeast expressing A-beta42, growth rescue, OD600, 48 h; response scale: 0% DMSO, 100% iron-clioquinol control. Potency, µM (highest dose often 46.1 µM), hits mostly activators. actives 0.063% (n = 410,000); further: nearly all actives have a fitted effect of over 55% in size
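Yeast A-beta toxicity model in growth medium with pinned compounds, 48 h at 30 C; growth read as absorbance at 600 nm. Normalized to FeCl3/clioquinol equimolar mix (positive) and DMSO (negative).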
TDP-43 yeast inh: qHTS of TDP-43 Inhibitors; TDP-43 expressing yeast growth rescue, BacTiter-Glo, 24 h; Potency, µM (highest dose often 46.1 µM), without a hit: top-dose growth rescue (activation), hits mostly activators; actives 1.8% (n = 410,000); AID 652104, 2013; further: % of control where 0% means no effect; nearly all actives have a fitted effect of over 50% in size
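Yeast cells expressing TDP-43 under galactose induction are exposed to compounds for 24 hr at 30 deg C. BacTiter-Glo luminescence measures growth, so protective compounds score as activators.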
aSyn rescue: qHTS of alpha-syn Inhibitors. Yeast expressing alpha-synuclein, growth rescue, BacTiter-Glo, 24 h. Potency, µM (highest dose often 46.1 µM), for the others: at the highest dose growth rescue (activation), hits mostly activators. actives 0.14% (n = 370,000). AID 652106, 2013; further: % of control where 0% means no effect; nearly all actives have a fitted effect of over 65% in size
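Screening used galactose-induced yeast with toxic alpha-synuclein levels, exposed to compound for 24 hr at 30 deg C. Cell growth, read with BacTiter-Glo luminescence, gave the measured signal.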
FUS yeast rescue: qHTS for Suppressors of FUS Proteinopathy: Primary screen using FUS-linked yeast assay; S. cerevisiae FUS-expressing, growth rescue, OD600, 24 h; Potency, µM (highest dose often 76.6 µM), hits mostly activators; actives 0.24% (n = 390,000); AID 1347120, 2019;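 further: plate controls were DMSO vehicle for no effect and reference control for full effect; nearly all actives have a fitted effect of over 55% in size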
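FUS-expressing yeast, raffinose-pregrown, induced in 2% galactose minimal medium at OD 0.005; compounds in a dilution series, 24hr at 30C. Growth restoration read as absorbance at 600 nm. CP55940 positive control, DMSO negative.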
* hit, by the source's call; [ ] = another dose, or the depositor's remark. A selection: hits, their analogues and other compounds. The true share with any hit is near 2.1%. The call rests on the fitted dose curve; in most records, active means well fitted curve in the direction sought with a large enough effect; inconclusive means small, poorly fitted or top-dose-only effect, or another doubt; inactive means no such curve, though single readings can be large; an effect the other way counts as inactive or inconclusive. Potency means the concentration at half of the fitted maximal effect.

What do the screens show for `NC(=O)N/N=C/c1ccc([N+](=O)[O-])o1`?
Abeta yeast res: inactive; TDP-43 yeast inh: 13%; aSyn rescue: 6%; FUS yeast rescue: inactive

How did Cc1c(C(=O)Nc2ccc(N3CCOCC3)cc2)oc2ccccc12 do in these assays?
Abeta yeast res: inactive; TDP-43 yeast inh: 7.9µM*; aSyn rescue: -7%; FUS yeast rescue: inactive

How did COc1ccc(N2CCN(C(=O)CCC(=O)N3CCOc4ccc(Cl)cc43)CC2)cc1 do in these assays?
Abeta yeast res: inactive; TDP-43 yeast inh: 16µM*; aSyn rescue: 10%; FUS yeast rescue: inactive

Results for C=C1CCC2C(C)(C)[C@@H](O)CC[C@@]2(C)[C@@H]1COc1ccc2ccc(=O)oc2c1 (stereo partly drawn) ?
Abeta yeast res: inactive; TDP-43 yeast inh: 12%; aSyn rescue: 18µM*; FUS yeast rescue: inactive

What do the screens show for `Cc1ccc(C2Nc3cccc4cccc(c34)N2)s1`?
Abeta yeast res: inactive; TDP-43 yeast inh: 10µM*; aSyn rescue: -10%

What do the screens show for `C[C@@H]1CN([C@H](C)CO)C(=O)c2cc(/C=C/c3ccccc3)cnc2O[C@H]1CN(C)C(=O)NC1CCCCC1`?
Abeta yeast res: inactive; TDP-43 yeast inh: 12%; aSyn rescue: 2%; FUS yeast rescue: inactive

How did COc1ccc(CCC(=O)N2CCN(c3cccc(C)c3C)CC2)cc1 do in these assays?
Abeta yeast res: inactive; TDP-43 yeast inh: inconclusive; aSyn rescue: 22%; FUS yeast rescue: inactive

What do the screens show for `Cc1cc(Nc2cccc(C(F)(F)F)c2)nc2ccc(NC(=O)Cc3ccc(Cl)cc3)cc12`?
Abeta yeast res: inactive; TDP-43 yeast inh: 14µM*; FUS yeast rescue: inactive

Results for COCCCN(Cc1ccco1)C(=O)c1cc2c(s1)-c1ccccc1OC2 ?
Abeta yeast res: inactive; TDP-43 yeast inh: 22µM*; aSyn rescue: 2%; FUS yeast rescue: inconclusive

How did N#Cc1cccc2c1-c1ccccc1/C2=N/NC(N)=O do in these assays?
Abeta yeast res: inactive; TDP-43 yeast inh: 16%; aSyn rescue: 1%; FUS yeast rescue: inactive

How did COC(=O)[C@@]12CCCCN1[C@H](c1ccc(-c3ccc(F)cc3)cc1)[C@@H]1C(=O)N(C)C(=O)[C@@H]12 do in these assays?
Abeta yeast res: inactive; TDP-43 yeast inh: 13µM*; aSyn rescue: 16%; FUS yeast rescue: inactive

How did COc1ccc(C2C=C(c3ccccc3)Nc3ncnn32)cc1 (stereo not drawn) do in these assays?
Abeta yeast res: inactive; TDP-43 yeast inh: inconclusive; aSyn rescue: 1%; FUS yeast rescue: inactive

Results for COc1ccc(C2=CC(=O)C[C@H](c3ccc(Cl)cc3)C2)cn1 ?
Abeta yeast res: inactive; TDP-43 yeast inh: 18µM*; aSyn rescue: 5%; FUS yeast rescue: inactive

How did C=C1C=C(C)n2ncc(C(=O)Nc3ccc(F)cc3F)c2N1 do in these assays?
aSyn rescue: -2%

Results for COc1ccc(C(O)c2nc(-c3cccc(C(F)(F)F)c3)cs2)cc1 (stereo not drawn) ?
Abeta yeast res: inactive; TDP-43 yeast inh: 22µM*; aSyn rescue: 12%; FUS yeast rescue: inconclusive

How did CN[C@H](CC(C)C)C(=O)N[C@H]1C(=O)N[C@@H](CC(N)=O)C(=O)N[C@@H]2C(=O)N[C@H]3C(=O)N[C@H](C(=O)N[C@H](C(=O)O)c4cc(O)cc(O)c4-c4cc3ccc4O)[C@H](O)c3ccc(c(Cl)c3)Oc3cc2cc(c3O[C@@H]2O[C@H](CO)[C@@H](O)[C@H](O)[C@@H]2O[C@H]2C[C@](C)(N)[C@H](O)[C@H](C)O2)Oc2ccc(cc2Cl)[C@H]1O do in these assays?
aSyn rescue: -6%

How did COc1ccc(OC)c(NC(=O)O[C@@H]2CC[C@@]34CCCN3C(=O)CCC[C@H]4C2)c1 do in these assays?
FUS yeast rescue: inactive

How did COc1ccc2c(c1)C1=NN(/C(C)=C/C(C)=O)C(c3ccc(F)cc3)C1CC2 (stereo not drawn) do in these assays?
Abeta yeast res: inactive; TDP-43 yeast inh: 22µM*; aSyn rescue: 7%

What do the screens show for `OC(Cc1ccc2ccccc2n1)c1c(Cl)cccc1Cl` (stereo not drawn)?
aSyn rescue: 4%

How did O=C(/C=C/c1cccs1)NC(=S)NNC(=O)Cc1cccs1 do in these assays?
Abeta yeast res: inconclusive; TDP-43 yeast inh: 11µM*; aSyn rescue: inconclusive; FUS yeast rescue: inactive

Results for O=C(c1ccc(CS(=O)(=O)c2c(Cl)cccc2Cl)o1)N1CCCC1 ?
Abeta yeast res: inactive; TDP-43 yeast inh: 14%; aSyn rescue: -8%; FUS yeast rescue: inactive

How did CCOc1ccc(NC2SC(=O)N(Cc3ccccc3)C2=O)cc1 (stereo not drawn) do in these assays?
Abeta yeast res: inconclusive; TDP-43 yeast inh: 13µM*; FUS yeast rescue: inactive

How did CSc1ccccc1NC(=S)NCc1ccc(Cl)cc1 do in these assays?
Abeta yeast res: 16µM*; TDP-43 yeast inh: inconclusive; aSyn rescue: -1%; FUS yeast rescue: inactive

How did O=C(CSCc1ccccc1)Nc1cccc(F)c1 do in these assays?
Abeta yeast res: inactive; TDP-43 yeast inh: 6.3µM*; aSyn rescue: 3%; FUS yeast rescue: inactive

Results for N[C@@H](Cn1ccc(=O)c(O)c1)C(=O)O ?
aSyn rescue: 3%

How did Cc1cc(N2CCC[C@@H]2C)nc2ccccc12 do in these assays?
FUS yeast rescue: inactive

How did COc1ccc(N2CCN(C(=O)c3ccc(-c4nc5ccccc5s4)o3)CC2)cc1 do in these assays?
Abeta yeast res: inactive; TDP-43 yeast inh: 17%; aSyn rescue: 0%; FUS yeast rescue: inactive

What do the screens show for `O=C(CCNS(=O)(=O)c1ccc(Br)s1)N1CCN(c2ccccc2)CC1`?
Abeta yeast res: inactive; TDP-43 yeast inh: 18µM*; aSyn rescue: inconclusive; FUS yeast rescue: inactive

What do the screens show for `Cc1[nH]c2ccccc2c1C(c1ccccc1)c1ccc(Cl)s1` (stereo not drawn)?
Abeta yeast res: inconclusive; TDP-43 yeast inh: 35µM*; FUS yeast rescue: inactive

How did CN(C)c1ccc(N=Nc2ccnc3ccccc23)cc1 do in these assays?
aSyn rescue: -4%

Results for Nc1nc2ccc(Cl)cc2o1 ?
Abeta yeast res: inactive; TDP-43 yeast inh: 7%; aSyn rescue: inconclusive

Results for O=C(COCc1ccccc1)N1CC[C@H]2[C@H](CCCN2Cc2cc(F)cc(F)c2)C1 ?
FUS yeast rescue: inactive

Results for COc1ccccc1NC(=O)Nc1nc(CC(=O)N2CCN(c3ccccc3)CC2)cs1 ?
Abeta yeast res: inactive; TDP-43 yeast inh: 0%; aSyn rescue: 4.5µM*; FUS yeast rescue: inconclusive

Results for CN(C)c1cccc(/C=C2\CC3(OC(=O)C4CCCC4)CCCN2C3)c1 (stereo not drawn) ?
FUS yeast rescue: inactive

Results for COc1cc(C(O)c2nc(-c3cncnc3)cs2)ccc1F (stereo not drawn) ?
Abeta yeast res: inactive; TDP-43 yeast inh: inconclusive; aSyn rescue: 0%; FUS yeast rescue: inactive
